# Measurements: PubChem BioAssay (Tox21)
# Results filed as inconclusive are left out. Activity calls are given as the source filed them. The call rests on the fitted dose curve; in most records, active means well fitted activation curve with a large enough effect; inconclusive means small, poorly fitted or top-dose-only effect; inactive means flat fitted curve, though single readings scatter.
# Experiment: qHTS assay to identify small molecule phospholipidosis (PLD) inducers (AID 1259344)
# Conditions: HepG2 phospholipidosis, LipidTOX Red imaging, 24 h; series mostly up to 38.3 µM; PLD induction: at the top concentration
# Excerpt: National Center for Advancing Translational Sciences [NCATS]
# Drug-induced Phospholipidosis (PLD) caused by cationic amphiphilic drugs is characterized by the appearance of unicentric or multicentric-lamellar bodies when viewed under electron microscope. Electron microscopy is the gold standard method for PLD detection, however, this method is time-consuming and labor intensive, making it unsuitable for evaluating a large set of compounds. A cell-based phospholipidosis assay has been developed using the LipidTox reagent in HepG2 cells and miniaturized into a 1536-well plate format. Drug induced phospholipid accumulation is stained with the LipidTox dyes in red color which then is determined using an automated high content screening system.
# HepG2 cells are dispensed at 900 cells/3 uL/well into Collagen I-coated 1536-well black-wall/clear-bottom assay plates (Greiner Bio-One, Monroe, NC) using the Multidrop Combi 8 channel dispenser (Thermo Fisher, Waltham, MA, USA). The assay plates are incubated at 37 C for 4 hours to allow the cell attachment. 3 uL of 1:500 LipidTOX Red dye is added using the dispenser, and then 23 nL compounds are added via a Wako Pintool station (Wako Automation, San Diego, CA). Amiodarone, a known PLD inducer, was used as a positive control and DMSO was used as a negative control. The assay plates were then incubated at 37 C for 24 hours.
# For fixations, 4 uL of 8% paraformaldehyde fixative solution containing 10 ug/mL Hoechst 33342 in Dulbecco's phosphate-buffered saline (DPBS) is added using a Kalypsys washer/dispenser (Kalypsys, San Diego, CA, USA). After incubation at room temperature for 30 min, the assay plates are washed once with DPBS using a Kalypsys washer/dispenser. The assay plates are then sealed and stored at 4 C before imaging. The fluorescence intensities (595 nm excitation, 615 nm emission for LipidTOX; 352 nm excitation, 461 nm emission for Hoechst 33342) are measured using an ImageXpress Micro Widefield High Content Screening System (Molecular Devices, Sunnyvale, CA, USA) with a 20x Plan Fluor objective. Images are acquired for one site in each well and analyzed with the MetaXpress software (Molecular Devices) using the Transfluor module. Several algorithmic outputs, such as pit count per well, pit count per cell, pit integrated intensity per well, and pit integrated intensity per cell, are used for quantitative image analysis for PLD.
# On the % scale 0 is the no-effect control and ±100 the full control effect.
Structure (SMILES),PLD induction,Potency
CNCC(=O)N[C@@H](CCCN=C(N)N)C(=O)N[C@H](C(=O)N[C@@H](Cc1ccc(O)cc1)C(=O)N[C@H](C(=O)N[C@@H](Cc1cnc[nH]1)C(=O)N1CCC[C@H]1C(=O)N[C@@H](C)C(=O)O)C(C)C)C(C)C,0.0608% (inactive),–
COc1cc([C@@H]2c3cc4c(cc3[C@@H](O[C@@H]3O[C@@H]5CO[C@@H](C)O[C@H]5[C@H](O)[C@H]3O)[C@H]3COC(=O)[C@H]23)OCO4)cc(OC)c1O,1.34% (inactive),–
C[S+](CC[C@H](N)C(=O)O)C[C@H]1O[C@@H](n2cnc3c(N)ncnc32)[C@H](O)[C@@H]1O (stereo not given in full),–,inactive
NC(=O)C1c2ccccc2CCc2ccccc21,-0.486% (inactive),–
CN[C@H](CC(C)C)C(=O)N[C@H]1C(=O)N[C@@H](CC(N)=O)C(=O)N[C@H]2C(=O)N[C@H]3C(=O)N[C@H](C(=O)N[C@@H](C(=O)O)c4cc(O)cc(O)c4-c4cc3ccc4O)[C@H](O)c3ccc(c(Cl)c3)Oc3cc2cc(c3O[C@@H]2O[C@H](CO)[C@@H](O)[C@H](O)[C@H]2O[C@H]2C[C@](C)(N)C(O)[C@H](C)O2)Oc2ccc(cc2Cl)[C@H]1O (stereo not given in full),–,inactive
CCCCCCCCCCCCCCCCCC(=O)O,-0.834% (inactive),–
Cc1cnc(C(=O)O)c[n+]1[O-],–,inactive
CC(=O)O[C@H]1C[C@@H]2CC[C@@H]3[C@H](CC[C@@]4(C)[C@H]3C[C@H]([N+]3(C)CCCCC3)[C@@H]4OC(C)=O)[C@@]2(C)C[C@@H]1[N+]1(C)CCCCC1,-0.982% (inactive),–
CO/N=C(\C(=O)N[C@@H]1C(=O)N2C(C(=O)O)=C(CSc3nc(C)c(CC(=O)O)s3)CS[C@H]12)c1csc(N)n1,1.35% (inactive),–
CC(C)c1ncc([N+](=O)[O-])n1C,-1.05% (inactive),–
CC1(C)CCC(NC(=O)[C@@H](N)CCC(=O)O)CC1,-0.692% (inactive),–
Cc1cn([C@H]2C[C@H](O)[C@@H](CO)O2)c(=O)[nH]c1=O,0.288% (inactive),–
CC(C)OC(=O)Nc1ccc2nc(-c3cscn3)[nH]c2c1,1.3% (inactive),–
Cc1ccc(C(C)(C)c2ccc(C)cc2)cc1,-0.975% (inactive),–
C[Se]CC[C@H](N)C(=O)O,1.44% (inactive),–
Nc1cc(Cl)c(NC2=NCCN2)c(Cl)c1,-0.309% (inactive),–
c1ccc2c(c1)OCC(CN1CCCCC1)O2 (stereo not given),-0.257% (inactive),–
CN1C(=O)C[C@@H](C(=O)N[C@@H](Cc2cnc[nH]2)C(=O)N2CCC[C@H]2C(N)=O)NC1=O,0.738% (inactive),–
O.O.O.O.O.O.O.O=S(=O)([O-])[O-].[Co+2],-1.76% (inactive),–
COc1cc(NS(C)(=O)=O)ccc1Nc1c2ccccc2nc2ccccc12,11.3% (inactive),–

Structure (SMILES),PLD induction,Potency
C=CC[N@@+]12CC[C@@]34c5ccccc5N5/C=C6/[C@H]7C[C@H]8[C@@]9(CC[N@@+]8(CC=C)C/C7=C/CO)c7ccccc7N(/C=C(/[C@@H](C[C@@H]31)/C(=C\CO)C2)[C@H]54)[C@@H]69,0.23% [at 15.5 µM] (inactive),–
Cc1onc(-c2c(F)cccc2Cl)c1C(=O)N[C@@H]1C(=O)N2[C@@H]1SC(C)(C)[C@@H]2C(=O)O,–,inactive
CCCCCCCCCCCCCCCCCCOCC(COP(=O)([O-])OCC[N+](C)(C)C)OC (stereo not given),-0.602% (inactive),–
O=C1[O][Bi][O]c2ccccc21,-0.561% (inactive),–
CCCC(CCC)C(=O)OC1C[C@H]2CC[C@@H](C1)[N+]2(C)C (stereo not given in full),–,inactive
O=C(O)c1cc2cc(Cc3cccnc3)ccc2o1,0.373% (inactive),–
C=C1[C@@H]2CC[C@@H](C2)C1(C)C,2.78% (inactive),–
COC1=C(OC)C(=O)C(C/C=C(\C)CC/C=C(\C)CC/C=C(\C)CC/C=C(\C)CC/C=C(\C)CC/C=C(\C)CC/C=C(\C)CC/C=C(\C)CC/C=C(\C)CCC=C(C)C)=C(C)C1=O,–,inactive
C/C(=C(/CCO)SSCC1CCCO1)N(C=O)Cc1cnc(C)nc1N (stereo not given),–,inactive
O=P(O)(O)CP(=O)(O)O,1.14% (inactive),–
Cc1cc(CC(C)CC(C)(C)C)n(O)c(=O)c1 (stereo not given) (tested in a mixture with another compound),-0.0683% (inactive),–
CC(C)[N+]1(C)[C@@H]2CC[C@H]1CC(OC(=O)C(CO)c1ccccc1)C2 (stereo not given in full),–,inactive
CCCCCCCCCCCCOS(=O)(=O)O,-0.261% (inactive),–
CCCCCCCC[N+](C)(C)CCCCCCCC,–,inactive
COc1c(O)cc2c(c1O)[C@@H]1O[C@H](CO)[C@@H](O)[C@H](O)[C@H]1OC2=O,-0.409% [at 15.5 µM] (inactive),–
O=C(O)c1ccccc1O,–,inactive
CC[C@H](C)C(=O)O[C@H]1CCC=C2C=C[C@H](C)[C@H](CC[C@@H]3C[C@@H](O)CC(=O)O3)[C@H]21,-1.65% (inactive),–
CC1(C)S[C@@H]2[C@H](NC(=O)[C@@H](NC(=O)N3CCNC3=O)c3ccccc3)C(=O)N2[C@H]1C(=O)O,-1.33% [at 15.5 µM] (inactive),–
N[C@H](C(=O)O)[C@@H]1CC(Cl)=NO1,-1.19% (inactive),–
O=C(O)[C@@H]1C[C@H](CP(=O)(O)O)CCN1,-1.06% (inactive),–
